Molecules are shown by their SMILES. Inconclusive results are not listed. The source made the active and inactive calls. Calls come from the whole dose curve; as a rule, active = well fitted cell-killing curve with a large enough effect; inconclusive = small, poorly fitted or top-dose-only effect; inactive = no such curve, though single readings can be large or run the other way.
Potency is the fitted concentration of half-maximal effect.

The nature of the experiment: qHTS of pediatric cancer cell lines to identify multiple opportunities for drug repurposing: Primary screen for Saos-2 cells (AID 1347097). Note: nearly all actives have a fitted effect of over 40% in size. The settings on record: Saos-2 viability, CellTiter-Glo ATP luminescence, 48 h; series mostly up to 46 µM. The text has this: Drug repurposing or repositioning has been offered as a strategy for drug development in oncology programs. This approach has special potential for childhood cancers and other rare or orphan diseases, where the expected return on new drug development has been a disincentive to pharmaceuticals. […] In this project we exploit the poly-pharmacology of drugs to discover new indications via phenotypic screening of a panel of 19 well-characterized cell lines derived from solid tumors seen in children and adolescents. The goal is to identify approved drugs with previously unrecognized anticancer properties that has the potential to reveal new mechanisms and biological processes involved in carcinogenesis or drug resistance. We employed a titration-based paradigm (quantitative high-throughput screening or qHTS), where all compounds were tested at multiple concentrations for their effect on cell viability. Concentration-response curves (CRCs) were derived directly from the primary screen, and both potency and efficacy values were used to identify compounds with robust bioactivity profiles. We screened the NIH Chemical Genomics Center (NCGC) Pharmaceutical Collection (NPC) and Mechanism Interrogation Plate (MIPE) small molecule collections of approved and investigational compounds against these cell lines; and measured metabolically active cells after 48 hours of compound treatment as a proxy for cell viability. […] Assay Submitter: Nathalia J. Martinez, National Center for Advancing Translational Sciences, National Institutes of Health, Rockville, MD, USA; email: natalia.martinez@nih.gov Shen, M et al. Quantitative high-throughput phenotypic screening of pediatric cancer cell lines identifies multiple opportunities for drug repurposing. Oncotarget 2017 Dec 19;9(4):4758-4772. PMID 29435139.
The cells were obtained from University of North Carolina (UNC), Pediatric Preclinical Testing Program (PPT), and Coriell Institute (CI). qHTS cell viability assay: Cells were assayed in growth media at a density of 500-1,000 cells/well. Five microliters of cells were dispensed into 1,536-well, white, solid-bottom, TC-treated plates (Greiner Bio One) using a multidrop dispenser and incubated at 37 degrees C, 5% CO2, under a humidified atmosphere for 5 hours. Twenty-three nanoliters of compounds and controls (neutral control DMSO or positive control bortezomib at final concentration of 2.3 µM) were subsequently transferred by Kalypsys pintool. For primary screens, the MIPE collection was tested at 11-point dilutions (final concentrations range from 0.78 nM to 46 µM) and the NPC collection at 8-point dilutions (final concentrations range from 0.59 nM to 46 µM). Compounds tested in follow-up screens were assayed at 11-point dilutions. Cells were incubated for 48 hours, followed by addition of 3 µL of CellTiter-Glo (Promega). After a 15 min incubation at room temperature, samples were analyzed for luminescence intensity using a ViewLux High-throughput CCD imager equipped with clear filters.
For `CCc1cccc(CC)c1NC(=O)N1Cc2[nH]nc(NC(=O)c3ccc(N4CCN(C)CC4)cc3)c2C1`, the Potency was 1.18 µM (active).

For the compound `CN1CCN(c2cccc(Nc3nc4c(-c5ccc(S(C)(=O)=O)cc5)cccn4n3)c2)CC1`, the Potency is 18.7 µM (active).

As to `NC1(C(=O)N[C@@H](CCO)c2ccc(Cl)cc2)CCN(c2ncnc3[nH]ccc23)CC1`, the Potency was 5.9 µM (active).

On to `NC(=O)c1nnn(Cc2cc(Cl)c(C(=O)c3ccc(Cl)cc3)c(Cl)c2)c1N`, for which the Potency is 23.5 µM (active).

`C[C@@H](O[C@H]1OCCN(Cc2n[nH]c(=O)[nH]2)[C@@H]1c1ccc(F)cc1)c1cc(C(F)(F)F)cc(C(F)(F)F)c1`: the Potency is 26.4 µM (active).

In the case of `CC(=O)N1CCN(c2ccc(OCc3nn(C)c(C)c3-c3cccc4c(CCCOc5cc(C)c(Cl)c(C)c5)c(C(=O)O)n(Cc5cccnc5)c34)cc2)CC1`, the Potency was 18.7 µM (active).

With `CN[C@@H]1CN(c2ccc3c(=O)c(C(=O)O)cn(-c4nccs4)c3n2)C[C@@H]1OC`, the Potency entry was “inactive”.

For the compound `Cc1cnc(Nc2cccc(CN3CCOCC3)c2)nc1Nc1cccc(S(=O)(=O)NC(C)(C)C)c1`, the Potency is 5.26 µM (active).

With `Cc1ccccc1C(=O)c1ccc(Nc2ccc(Br)cc2N)cc1Cl`, the Potency is 18.7 µM (active).

As for `CCCCn1c(=O)n(Cc2ccccc2F)c(=O)c2[nH]c(Cc3ccc(NC(C)=O)cc3)nc21`, the Potency result is “inactive”.

On to `C=C[C@@H]1CN2CCC1C[C@@H]2C(O)c1ccnc2ccc(OC)cc12` (stereo not given in full), for which the Potency result is “inactive”.

As to `CS(=O)(=O)c1ccc(C2=C(c3ccccc3)C(=O)OC2)cc1`, the Potency result is “inactive”.

Regarding `O=C(Nc1cccc(C(F)(F)F)c1)Nc1cc(S(=O)(=O)NC2CC2)ccc1-c1ccsc1`, the Potency was 29.6 µM (active).

Regarding `CNC1[C@H](O)C(O[C@@H]2C(O)C(O[C@H]3O[C@H]([C@@H](C)NC)CC[C@H]3N)[C@@H](N)C[C@H]2N)OC[C@]1(C)O` (stereo not given in full), the Potency entry was “inactive”.

Regarding `O=c1[nH]c(=O)n([C@H]2C[C@@H](O)[C@@H](CO)O2)cc1C(F)(F)F`, the Potency entry was “inactive”.

Regarding `CNC(=O)c1cc(Oc2ccc(NC(=O)Nc3ccc(Cl)c(C(F)(F)F)c3)c(F)c2)ccn1`, the Potency is 16.6 µM (active).

For `COc1cc2c(cc1OC)[C@@H]1Cc3ccc(OC)c(OC)c3CN1CC2`, the Potency result was “inactive”.

As for `CC[C@@H]([C@H](C)O)n1ncn(-c2ccc(N3CCN(c4ccc(OCC5CO[C@@](Cn6cncn6)(c6ccc(F)cc6F)C5)cc4)CC3)cc2)c1=O` (stereo not given in full), the Potency is 26.4 µM (active).

With `O=C(O)C1=NC(C(=O)O)CC(C=CN2c3cc(O)c(OC4OC(CO)C(O)C(O)C4O)cc3CC2C(=O)O)=C1` (stereo not given), the Potency result was “inactive”.

Turning to `O=C1CCCC(=O)C1C(=O)c1ccc(C(F)(F)F)cc1[N+](=O)[O-]`, the Potency entry is “inactive”.

For the compound `OC[C@H]1O[C@@H](O[C@H]2[C@@H](O)[C@@](O)(CO)O[C@@H]2CO)[C@H](O)[C@@H](O)[C@@H]1O`, the Potency entry is “inactive”.

With `Cc1ccc(C(=O)N(CCCN)[C@@H](c2nc3cc(Cl)ccc3c(=O)n2Cc2ccccc2)C(C)C)cc1`, the Potency is 0.001 µM (active).

For `COc1cc2nccc(Oc3ccc(NC(=O)Nc4cc(C)on4)c(Cl)c3)c2cc1OC`, the Potency was 14.8 µM (active).

Regarding `CCCCCCCCCCCCCC(=O)N[C@H](CO)[C@H](O)c1ccc([N+](=O)[O-])cc1`, the Potency was 18.7 µM (active).

`CC[C@H](C)n1cc(C)c2c(C(=O)NCc3c(C)cc(C)[nH]c3=O)cc(-c3ccc(N4CCNCC4)nc3)cc21`: the Potency is 18.7 µM (active).

`CNC(=O)c1c(-c2ccc(F)cc2)oc2cc(N(CCO)S(C)(=O)=O)c(C3CC3)cc12`: the Potency is 16.6 µM (active).

As to `O=c1[nH]nc(OCCCc2ccc(Cl)cc2)c(NCc2cccnc2)c1Br`, the Potency is 26.4 µM (active).

As for `CNC(=O)c1cc(COc2nnc(Nc3ccc(Cl)cc3)c3ccoc23)ccn1`, the Potency was 18.7 µM (active).

With `CCCCC(C)(C)[C@H](O)C=C[C@H]1[C@H](O)CC(=O)[C@H]1CC=CCCCC(=O)O`, the Potency result is “inactive”.

On to `C#C[C@]1(O)CC[C@H]2[C@H]3CCc4cc(OC)ccc4[C@H]3CC[C@@]21C`, for which the Potency result was “inactive”.

`CC(=O)NCCC(=O)N[C@@H](CCC(N)=O)C(=O)N[C@@H](CO)C(=O)N[C@@H](CCC(N)=O)C(=O)N[C@@H](CCC(N)=O)C(=O)N[C@H](C(=O)N[C@@H](Cc1ccccc1)C(=O)N[C@]1(C)CCCCCCC=CCCC[C@@](C)(C(=O)N[C@@H](CCC(N)=O)C(=O)N[C@@H](CC(N)=O)C(N)=O)NC(=O)[C@H](CC(C)C)NC(=O)[C@H](CC(C)C)NC(=O)[C@@H](CCCNC(=N)N)NC(=O)[C@H](Cc2c[nH]c3ccccc23)NC(=O)[C@H](CC(C)C)NC(=O)[C@H](CC(N)=O)NC1=O)[C@H](C)O`: the Potency result was “inactive”.

Turning to `O=C(O)c1ccc(O)c2ncc(N3CCOCC3)cc12`, the Potency is 23.5 µM (active).

Turning to `Nc1ncnc2c1ncn2[C@@H]1O[C@H](CO)[C@@H](O)[C@@H]1O`, the Potency was 2.96 µM (active).

Consider `CNC1CCC(N(Cc2cccc(-c3ccncc3)c2)C(=O)c2sc3ccccc3c2Cl)CC1` (stereo not given), for which the Potency was 26.4 µM (active).

For the compound `COC(=O)Nc1ccc(-c2nc(N3CCOCC3)c3cnn(C4CCN(C(=O)OC)CC4)c3n2)cc1`, the Potency is 2.96 µM (active).

For `COc1ccc(-c2ccc3ncc4c(c3c2)n(-c2ccc(N3CCNCC3)c(C(F)(F)F)c2)c(=O)n4C)cn1`, the Potency is 0.418 µM (active).

Take `COc1cccc(OC)c1-c1cc(C(=O)NC2(C(=O)O)C3CC4CC(C3)CC2C4)nn1-c1ccnc2cc(Cl)ccc12` (stereo not given): the Potency result was “inactive”.

For `CN1CCC(COc2cnc(-c3cccc(Cn4nc(-c5cccc(C#N)c5)ccc4=O)c3)nc2)CC1`, the Potency result is “inactive”.

For `CN(C)N=Nc1nc[nH]c1C(N)=O`, the Potency result was “inactive”.

On to `CC(=O)OCC(=O)[C@@]1(O)CC[C@H]2[C@@H]3CCC4=CC(=O)C=C[C@]4(C)[C@@H]3[C@@H](O)C[C@@]21C`, for which the Potency entry is “inactive”.

(Values after PubChem BioAssay (NCATS).)
